Measurements as given in PubChem BioAssay AID1159580 (chemical genetic matrix, 2015).
Where “and” joins values, the source holds several entries; their conditions need not be identical. Equal values may be shown once. In all, about 5,500 compounds went through this assay and about 2,000 (36%) were called active. Inconclusive results (about 18%) are left out. No stated cut-off is given here; in the data, active means normalized growth mostly below about 0.91 (no sharp cut-off); inconclusive means no clear call, values can overlap the other calls; inactive means mostly above about 0.92. The list shows a part of the results.

Test: chemical genetic growth profiling, strain panel (AID 1159580);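 further: tested at 20 µM; growth read once vehicle control cultures reached saturation at 30 °C; 1 = growth at the plate median or of vehicle wells; lower values mean less growth of the strain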
Conditions: growth OD

Measured: normalized growth

CC(C)Cn1c(=O)n(C)c(=O)c2[nH]cnc21
inactive: S. cerevisiae deletion strains, locus YJR075W, strain HOC1, active compounds read low 0.999 | S. cerevisiae deletion strains, locus YKL009W, strain mrt4, active compounds read low 0.969 | S. cerevisiae deletion strains, locus YKL068W, active compounds read low 0.991 | S. cerevisiae deletion strains, locus YKL085W, strain MDH1 (second series), active compounds read low 0.983 | S. cerevisiae deletion strains, locus YKL085W, strain MDH1, active compounds read low 0.983 | S. cerevisiae deletion strains, locus YKL160W, strain elf1, active compounds read low 0.986 and 0.992 | S. cerevisiae deletion strains, locus YKL190W, strain CNB1, active compounds read low 1.01 | S. cerevisiae deletion strains, locus YKR001C, strain vps1, active compounds read low 0.967 | S. cerevisiae deletion strains, locus YKR026C, strain gcn3, active compounds read low 0.985 and 1.01 | S. cerevisiae deletion strains, locus YKR091W, strain srl3, active compounds read low 0.988 and 1 | S. cerevisiae deletion strains, locus YLL001W, strain dnm1, active compounds read low 0.994 and 1.01 | S. cerevisiae deletion strains, locus YLL026W, active compounds read low 0.999 and 1.01 | S. cerevisiae deletion strains, locus YLL041C, strain sdh2, active compounds read low 0.997 and 1 | S. cerevisiae deletion strains, locus YLR027C, strain aat2, active compounds read low 1 and 1.01 | S. cerevisiae deletion strains, locus YLR039C, strain RIC1, active compounds read low 0.953 | S. cerevisiae deletion strains, locus YLR058C, strain SHM2, active compounds read low 0.991 | S. cerevisiae deletion strains, locus YLR102C, strain apc9, active compounds read low 0.99 | S. cerevisiae deletion strains, locus YLR113W, strain HOG1, active compounds read low 1.01 and 0.985 | S. cerevisiae deletion strains, locus YLR221C, strain rsa3, active compounds read low 1 and 1.04 | S. cerevisiae deletion strains, locus YLR258W, strain gsy2, active compounds read low 0.988 and 1.02 | S. cerevisiae deletion strains, locus YLR262C, strain YPT6 (second series), active compounds read low 1.01 and 0.998 | S. cerevisiae deletion strains, locus YLR262C, strain YPT6, active compounds read low 0.966 | S. cerevisiae deletion strains, locus YLR268W, strain sec22, active compounds read low 0.978 | S. cerevisiae deletion strains, locus YLR320W, strain mms22, active compounds read low 1 and 1.04 | S. cerevisiae deletion strains, locus YLR330W, strain CHS5, active compounds read low 0.991 | S. cerevisiae deletion strains, locus YLR342W, strain FKS1 (second series), active compounds read low 0.953 | S. cerevisiae deletion strains, locus YLR342W, strain FKS1, active compounds read low 1 and 1.01 | S. cerevisiae deletion strains, locus YLR357W, strain rsc2, active compounds read low 1.03 and 1 | S. cerevisiae deletion strains, locus YLR370C, strain arc18, active compounds read low 1 and 1.03 | S. cerevisiae deletion strains, locus YLR371W, strain rom2, active compounds read low 0.982 | S. cerevisiae deletion strains, locus YLR384C, strain iki3, active compounds read low 0.985 and 1.01 | S. cerevisiae deletion strains, locus YLR418C, strain cdc73, active compounds read low 1.02 | S. cerevisiae deletion strains, locus YML016C, strain PPZ1, active compounds read low 0.988 | S. cerevisiae deletion strains, locus YML032C, strain rad52, active compounds read low 0.973 | S. cerevisiae deletion strains, locus YML120C, strain ndi1, active compounds read low 1.01 and 0.981 | S. cerevisiae deletion strains, locus YML124C, strain tub3, active compounds read low 0.981 | S. cerevisiae deletion strains, locus YMR058W, strain fet3, active compounds read low 1.01 and 1.03 | S. cerevisiae deletion strains, locus YMR078C, strain ctf18, active compounds read low 0.98 | S. cerevisiae deletion strains, locus YMR125W, strain sto1, active compounds read low 0.998 and 0.978 | S. cerevisiae deletion strains, locus YMR129W, active compounds read low 0.994 and 1 | S. cerevisiae deletion strains, locus YMR205C, strain PFK2, active compounds read low 0.991 and 0.986 | S. cerevisiae deletion strains, locus YMR223W, strain ubp8, active compounds read low 0.973 | S. cerevisiae deletion strains, locus YMR231W, strain pep5, active compounds read low 1 and 1.01 | S. cerevisiae deletion strains, locus YMR263W, strain SAP30, active compounds read low 1.01 | S. cerevisiae deletion strains, locus YMR307W, strain GAS1, active compounds read low 0.924 | S. cerevisiae deletion strains, locus YNL067W, strain RPL9B, active compounds read low 0.999 | S. cerevisiae deletion strains, locus YNL071W, strain lat1, active compounds read low 1.02 and 1 | S. cerevisiae deletion strains, locus YNL128W, strain TEP1, active compounds read low 1.01 | S. cerevisiae deletion strains, locus YNL153C, strain GIM3, active compounds read low 1.02 | S. cerevisiae deletion strains, locus YNL175C, strain NOP13, active compounds read low 0.999 | S. cerevisiae deletion strains, locus YNL183C, strain NPR1, active compounds read low 0.928 and 0.909 | S. cerevisiae deletion strains, locus YNL197C, strain WHI3, active compounds read low 0.986 | S. cerevisiae deletion strains, locus YNL209W, strain ssb2, active compounds read low 1.02 and 0.995 | S. cerevisiae deletion strains, locus YNL224C, strain SQS1, active compounds read low 0.998 | S. cerevisiae deletion strains, locus YNL233W, strain BNI4, active compounds read low 0.998 | S. cerevisiae deletion strains, locus YNL248C, strain rpa49, active compounds read low 0.996 and 1.06 | S. cerevisiae deletion strains, locus YNL250W, strain rad50, active compounds read low 0.98 | S. cerevisiae deletion strains, locus YNL271C, strain bni1, active compounds read low 0.999 | S. cerevisiae deletion strains, locus YNL298W, strain CLA4, active compounds read low 0.983 | S. cerevisiae deletion strains, locus YNL307C, strain MCK1, active compounds read low 0.976 | S. cerevisiae deletion strains, locus YNL322C, strain KRE1 (second series), active compounds read low 0.996 and 0.988 | S. cerevisiae deletion strains, locus YNL322C, strain KRE1, active compounds read low 0.993 and 0.979 | S. cerevisiae deletion strains, locus YNR049C, strain mso1, active compounds read low 0.992 and 1.01 | S. cerevisiae deletion strains, locus YNR052C, strain pop2, active compounds read low 0.989 | S. cerevisiae deletion strains, locus YOL006C, strain TOP1, active compounds read low 0.998 | S. cerevisiae deletion strains, locus YOL012C, strain htz1 2.1 | S. cerevisiae deletion strains, locus YOL147C, strain pex11, active compounds read low 0.985 | S. cerevisiae deletion strains, locus YOR001W, strain rrp6, active compounds read low 1.01 and 1.05 | S. cerevisiae deletion strains, locus YOR061W, strain CKA2, active compounds read low 0.993 | S. cerevisiae deletion strains, locus YOR069W, strain VPS5, active compounds read low 0.987 | S. cerevisiae deletion strains, locus YOR070C, strain gyp1, active compounds read low 1 and 1.01 | S. cerevisiae deletion strains, locus YOR080W, strain dia2, active compounds read low 1.01 | S. cerevisiae deletion strains, locus YOR083W, strain WHI5 (second series), active compounds read low 0.998 | S. cerevisiae deletion strains, locus YOR083W, strain WHI5, active compounds read low 0.958 and 0.992 | S. cerevisiae deletion strains, locus YOR106W, strain vam3, active compounds read low 1 and 0.973 | S. cerevisiae deletion strains, locus YOR136W, strain idh2, active compounds read low 0.981 | S. cerevisiae deletion strains, locus YOR144C, strain elg1, active compounds read low 0.987 | S. cerevisiae deletion strains, locus YOR184W, strain ser1, active compounds read low 0.96 | S. cerevisiae deletion strains, locus YOR231W, strain MKK1, active compounds read low 1.01 and 0.96 | S. cerevisiae deletion strains, locus YOR265W, strain rbl2, active compounds read low 1 | S. cerevisiae deletion strains, locus YOR270C, strain vph1, active compounds read low 0.997 and 1.08 | S. cerevisiae deletion strains, locus YOR290C, strain snf2, active compounds read low 0.994 and 0.97 | S. cerevisiae deletion strains, locus YOR316C, strain cot1, active compounds read low 0.993 | S. cerevisiae deletion strains, locus YPL051W, strain arl3, active compounds read low 0.997 and 1.02 | S. cerevisiae deletion strains, locus YPL055C, strain LGE1, active compounds read low 1.03 | S. cerevisiae deletion strains, locus YPL078C, strain atp4, active compounds read low 1 and 0.993 | S. cerevisiae deletion strains, locus YPL106C, strain sse1, active compounds read low 0.998 and 1.02 | S. cerevisiae deletion strains, locus YPL240C, strain hsp82, active compounds read low 1 and 1.01 | S. cerevisiae deletion strains, locus YPL241C, strain CIN2, active compounds read low 0.992 | S. cerevisiae deletion strains, locus YPL256C, strain CLN2, active compounds read low 0.993 and 0.947 | S. cerevisiae deletion strains, locus YPR119W, strain clb2, active compounds read low 0.993 | S. cerevisiae deletion strains, locus YPR141C, strain kar3, active compounds read low 0.975 | S. cerevisiae deletion strains, locus YPR163C, strain tif3, active compounds read low 0.998 | S. cerevisiae deletion strains, locus YPR167C, strain met16, active compounds read low 0.988 | S. cerevisiae deletion strains, strain wtn01, active compounds read low 0.988 | S. cerevisiae strains, strain wild type, active compounds read low 0.995
